The values below come from PubChem BioAssay (NCI).

Holding throughout (assay): NCI-60 one-dose screen, 48 h (100 = growth as untreated, 0 = no growth, -100 = all killed)
Conditions in all cases: 10 µM unless noted

The test system of assay [1] is DU-145 prostate.
Assay [2] has as its system K-562 leukemia.
The test system of assay [3] is MALME-3M melanoma.
Assay [4] deals with MDA-MB-231 breast.
Assay [5] relates to RXF 393 renal.
Assay [6] deals with SF-295 CNS.
For assay [7], the system named is SF-539 CNS.
Assay [8] has as its system UACC-257 melanoma.
For assay [9], the system named is M14 melanoma.
Assay [10] deals with HCT-15 colon.
Assay [11] concerns HT29 colon.
The subject of assay [12] is SNB-75 CNS.
Assay [13] relates to SNB-19 CNS.
In assay [14] the test system is U251 CNS.
For assay [15], the system named is PC-3 prostate.
Assay [16] concerns SK-MEL-5 melanoma.
The subject of assay [17] is UACC-62 melanoma.
Assay [18] has as its system LOX IMVI melanoma.
In assay [19] the test system is SK-MEL-28 melanoma.
In assay [20] the test system is SF-268 CNS.

Each structure is given as a SMILES string. About 83,000 compounds went through this panel and 20% of them were active in at least one assay; those are over-represented in the sample as a whole.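 Testing used 96-well plates and a 48-hour single-concentration exposure. Example: -40 means 40% of the starting cells died.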 A number with no mark means an inactive call. Activity calls are given as the source filed them. The calls were made as follows: active = growth percent below 10; inactive = the rest.

For the compound `CCNS(=O)(=O)c1ccc(C)cc1`, the growth was 96.5% in [1]; 105% in assay [2]; 104% in [3]; 113% in assay [4]; 113% in assay [5]; 104% in assay [6]. The growth in assay [7] was 102%; in [8] it was 107%; in assay [9] it was 106%; in [10], 98.5%; in assay [11], 117%; in assay [12], 85.2%. Besides, the growth was 103% in assay [13]; 105% in assay [14]; 95.7% in assay [15]; 140% in [16]; 106% in assay [17]; 100% in assay [18]. Moreover, in [19], the growth is 115%.
With `CC(=O)c1nn(-c2ccccc2)/c(=N\N=C\c2coc3ccc(F)cc3c2=O)s1`, the growth was 111% in [1]; 94.5% in assay [2]; 102% in assay [3]; 88.3% in [4]; 116% in [5]; 87.8% in [20]. Also, the growth in assay [7] is 94.4%; in [8] it was 116%; in [9] it was 93.5%; in assay [10] it was 101%; in assay [13] it was 94.4%; in assay [14], 100%. Further, the growth is 92.6% in [15]; 98.3% in [16]; 97.4% in [17]; 95.2% in assay [18]; 111% in assay [19].
On to `COc1ccc(C2C3=C(COC3=O)N(CCO)c3cc(OC)c(OC)cc32)cc1` (centres undefined), for which the growth is 113% in assay [1]; 82.5% in [2]; 112% in [4]; 114% in assay [5]; 101% in [20]; 110% in [6]. The growth is 105% in assay [7]; 116% in [8]; 108% in [9]; 98.9% in [10]; 95.1% in [11]; 93.3% in [12]. Further, the growth in assay [13] was 109%; in assay [14], 101%; in assay [15], 106%; in [16] it was 100%; in assay [17] it was 107%; in assay [18], 101%. For the same compound, the growth in assay [19] was 115%.
With `Fc1ccc(-c2nnc(N3CCOCC3)c3ccccc23)cc1`, the growth was 104% in assay [1]; 99% in assay [2]; 82.9% in assay [3]; 107% in [4]; 103% in assay [20]; 99.2% in [7]. The growth is 94.7% in assay [8]; 93.9% in assay [9]; 99.1% in assay [10]; 111% in assay [11]; 101% in assay [12]; 88.8% in [13]. In addition, the growth in [14] is 108%; in [15] it was 95.8%; in assay [16] it was 96.9%; in [17], 96.1%; in assay [18], 104%; in assay [19] it was 106%.
For `CCCCn1c(-c2ccc(F)cc2)nc2cc(OC)c(OC)cc2c1=O`, the growth in assay [1] was 111%; in assay [2], 85.5%; in assay [3], 71.8%; in assay [4], 87.1%; in [20], 101%; in [7], 101%. Also, the growth was -32.2% (active) in assay [8]; 127% in [9]; 105% in assay [10]; 107% in assay [11]; 98.8% in assay [12]; 97.6% in assay [13]. Moreover, the growth in assay [14] is 105%; in assay [15], 102%; in assay [16], 89.8%; in [17] it was 81.8%; in [18], 98.3%; in [19], 97.5%.
For the compound `NS(=O)(=O)c1ccc(N2N=C(c3ccc(Br)cc3)CC2c2cn(-c3ccccc3)nc2-c2ccc(Cl)cc2)cc1` (centres undefined), the growth in [1] was 94.7%; in assay [2], 63%; in assay [4], 99%; in [5] it was 88.9%; in assay [20] it was 84.7%; in [6], 92.7%. The growth in assay [7] is 104%; in assay [8], 96.7%; in assay [9], 83.7%; in assay [10] it was 78.7%; in assay [11] it was 76.6%; in assay [12], 92.4%. Also, the growth was 96% in assay [13]; 86.9% in assay [14]; 73.3% in assay [15]; 99.7% in assay [16]; 82.5% in assay [17]; 88% in assay [18]. Besides, the growth in assay [19] is 108%.
For the compound `Cn1c(=O)c2[nH]c(Cc3ccc4c(c3)OCO4)nc2n(C)c1=O`, the growth in assay [1] is 115%; in [2], 108%; in [3] it was 126%; in [4] it was 123%; in [5], 108%; in assay [6], 104%. Also, the growth is 94.8% in assay [7]; 111% in assay [8]; 107% in [9]; 93.8% in [10]; 95.3% in [12]; 101% in assay [13]. The growth in [14] is 110%; in assay [15], 86.1%; in assay [16] it was 108%; in [17] it was 98%; in assay [18], 99.5%; in assay [19], 106%.
As to `CCc1ccc2c(c1)N(CCO)C1=C(C(=O)OC1)C2c1cccc(Br)c1` (centres undefined), the growth in [1] was 12%; in [2], 14.8%; in [4], 34.9%; in assay [5], 10.9%; in assay [20], 47.2%; in assay [6], -19.3% (active). For the same compound, the growth in [7] is -8.23% (active); in [8], 63.4%; in assay [9], 10.8%; in assay [10], 26.3%; in assay [11], 3.88% (active); in assay [12], 2.55% (active). Moreover, the growth in assay [13] was 37.9%; in assay [14], 24%; in assay [15], 30.1%; in assay [16] it was 33.2%; in assay [17], 35.5%; in assay [18] it was 42.2%. In [19], the growth was 49%.
`COC(=O)c1cc2oc(/C=N/NC(=O)c3cc4oc(-c5cccc(C(F)(F)F)c5)cc4[nH]3)cc2n1Cc1ccccc1`: the growth in [1] is 111%; in assay [2], 91.3%; in [3], 6.57% (active); in [4], 104%; in [20] it was 84.8%; in assay [7], 92.4%. The growth in assay [8] is -29.3% (active); in assay [9], 121%; in assay [10] it was 98.1%; in assay [11] it was 104%; in [12], 84.4%; in assay [14] it was 101%. The growth in [15] is 90.3%; in assay [16], 108%; in [17], 83.4%; in assay [18], 97.6%; in assay [19] it was 113%.
